Source: PubChem BioAssay (National Center for Advancing Translational Sciences (NCATS))
Only some compounds are listed: those with a hit (about 19% of all), similar ones and a draw of the others.
Gal4-VP16 FLuc: counter-screen for ROR gamma inhibitors: Gal4-VP16 reporter. actives 3.5% (n = 310,000). Drosophila S2 Gal4-VP16 UAS-luciferase, luminescence, 20 h. Potency, µM (series often up to 53.6 µM), for inactives: top-dose activity, negative = inhibition, usual class: inhibitors. AID 2546;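 also: Gal4-VP16 expression switched on by copper sulfate through the metallothionein promoter; nearly all actives have a fitted effect of over 50% in size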
DT40 TDP1 CPT: growth inhibition of DT40 Tdp1-/-;hTDP1 cells with camptothecin (screen for TDP1 inhibitors). chicken DT40 Tdp1-/-;hTDP1 cells + 20 nM CPT, ATP luminescence, 48 h. Potency, µM (titrated, usually from 46.2 µM), for the others: at the highest dose activity change, negative = growth inhibition, most hits filed as inhibitors. actives 12% (n = 420,000). AID 686979; also: nearly all actives have a fitted effect of over 55% in size
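Chicken DT40 Tdp1-/- cells complemented with human TDP1, 400 cells/well, exposed to compounds plus 20 nM camptothecin for at least 48 h at 37 C; viability read as ATP content by CellTiter-Glo luminescence.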
DT40 TDP1 no CPT: qHTS for Inhibitors of human tyrosyl-DNA phosphodiesterase 1 (TDP1): qHTS in cells in absence of CPT; AID 686978, 2013; Potency, µM (series often up to 46.2 µM), for the others: top-dose activity change, negative = growth inhibition, actives largely listed as inhibitors; DT40 Tdp1-/- hTDP1 cells, no CPT, ATP luminescence, 48 h; actives 15% (n = 420,000); also: nearly all actives have a fitted effect of over 55% in size
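No-CPT arm: Tdp1-/-;hTDP1 DT40 cells (400/well) plus compounds, incubated ≥48 hr at 37 °C. Readout CellTiter-Glo luminescence.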
RORg inh: ROR gamma (mouse) transcription inhibition | Drosophila S2 Gal4-RORgamma UAS-luciferase reporter, 20 h | Potency, µM (doses to about 53.6 µM), for the others: at the highest dose activity change, negative = inhibition, usual class: inhibitors | actives 5.4% (n = 310,000) | AID 2551; also: nearly all actives have a fitted effect of over 60% in size
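Compounds are pin-transferred onto Drosophila Schneider cells expressing a copper-inducible Gal4–ROR gamma transactivation domain fusion. After 1 hr, copper sulfate is added to 700 uM final; luciferase is read 20 hr later.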
TDP1 inh: TDP1 (human) enzyme inhibition; recombinant TDP1, AlphaScreen DNA substrate cleavage; Potency, µM (series often up to 130 µM), for the others: at the highest dose activity change, negative = inhibition, hits mostly inhibitors; AID 485290; Q9NUW8; actives 0.28% (n = 350,000); also: nearly all actives have a fitted effect of over 40% in size
Target sequence (Q9NUW8 whole entry, looked up): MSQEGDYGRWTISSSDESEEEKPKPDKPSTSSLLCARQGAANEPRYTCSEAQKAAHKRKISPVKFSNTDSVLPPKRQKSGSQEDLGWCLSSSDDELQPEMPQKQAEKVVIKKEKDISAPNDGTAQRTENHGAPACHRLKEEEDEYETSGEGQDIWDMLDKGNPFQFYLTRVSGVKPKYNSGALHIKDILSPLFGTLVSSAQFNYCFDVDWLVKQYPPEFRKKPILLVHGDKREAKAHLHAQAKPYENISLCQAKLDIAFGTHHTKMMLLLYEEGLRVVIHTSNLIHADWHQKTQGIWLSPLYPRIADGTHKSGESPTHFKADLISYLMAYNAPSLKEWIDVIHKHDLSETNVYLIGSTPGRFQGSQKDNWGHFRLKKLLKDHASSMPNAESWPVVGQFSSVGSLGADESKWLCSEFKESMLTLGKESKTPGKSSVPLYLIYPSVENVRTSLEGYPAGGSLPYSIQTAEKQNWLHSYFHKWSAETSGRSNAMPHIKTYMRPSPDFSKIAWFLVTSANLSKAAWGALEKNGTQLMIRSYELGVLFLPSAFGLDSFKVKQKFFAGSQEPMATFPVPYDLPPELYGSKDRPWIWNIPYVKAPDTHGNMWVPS
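Compounds were preincubated with Tdp1 (1 nM final) for 15 min at room temperature before substrate (15 nM final) started a 5 min reaction; beads (10 ug/ml final) were then added for 10 min before AlphaScreen detection.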
The depositor's hits bear a star; u = inconclusive; x = no result shown; [ ] = remark or other dose. Calls follow the shape of the dose curve; as a rule, active = well fitted curve in the direction sought with a large enough effect; inconclusive = small, poorly fitted or top-dose-only effect, or another doubt; inactive = no such curve, though single readings can be large; an effect the other way counts as inactive or inconclusive. % is scaled to controls: 0 for no effect and ±100 for the full control effect; potency is read from the fitted curve at half-maximal effect.

SMILES | Gal4-VP16 FLuc | DT40 TDP1 CPT | DT40 TDP1 no CPT | RORg inh | TDP1 inh
C[C@H]1CN([C@@H](C)CO)C(=O)CCCn2nncc2CO[C@@H]1CN(C)Cc1cccc2c1OCCCO2 | x | 5.4% | 7.0% | x | x
CCCc1c(-c2ccccc2Br)ncn1Cc1ccccc1OC | x | 2.31µM* | 2.31µM* | x | x
O=C(CN1C(=O)COc2ccccc21)NNC(=O)Nc1ccccc1F | -2.5% | -10.2% | -16.1% | 1.2% | 11.2%
Cc1ccccc1NC(=O)Nc1nnc(CC(=O)NCc2ccccc2)s1 | u | -7.1% | -5.9% | 1.4% | 5.4%
O=C(Nc1ccccc1)c1cc(C2CCCN(C(=O)c3ccccc3)C2)on1 (stereo not given) | x | -15.7% | -10.6% | x | x
CCC(c1nnnn1Cc1cccs1)N1CCN(c2nc3ccccc3s2)CC1 (stereo not given) | 2.8% | u | u | u | 5.9%
Cc1ncc(C(O)c2ccccc2)n1Cc1ccccc1 (stereo not given) | x | u | 23.1µM* | x | x
CCOC(=O)c1cnc(-n2nc(C)cc2C)nc1NNc1nc(C)cc(C)n1 | u | -4.3% | -22.6% | 3.98µM* | 7.7%
Nc1c(CC(=O)O)cccc1C(=O)c1ccccc1 | x | 11.2% | 1.3% | x | x
CCOC(=O)C1=C(COC(=O)C2CC(=O)N(c3ccc(CC)cc3)C2)NC(=O)NC1C (stereo not given) | x | 3.0% | -3.1% | x | -0.1%
Cc1ccc(NC(=O)Cn2c(=O)n(Cc3nc(C)no3)c(=O)c3cc4c(cc32)OCO4)cc1 | x | -19.9% | -24.5% | x | -2.8%
CC1Sc2ccc(S(=O)(=O)CCC(=O)N3CCCC3)cc2NC1=O (stereo not given) | 6.6% | -4.3% | 25.2% | -15.6% | -5.2%
CC(=O)N1/C(=C/c2ccc(N(C)C)cc2)C(=O)c2ccccc21 | u | 0.517µM* | 0.461µM* | u | 11.1%
CC(C)(C)c1ccc(-c2n[nH]c(=S)n2-c2ccccc2)cc1 | 2.82µM* | -15.7% | u | 3.16µM* | x
Cc1nn(C)cc1C(=O)Nc1cc(Oc2ccc(Cl)cc2)cc([N+](=O)[O-])c1 | u | u | u | 12.7% | 0.0%
CCOC(=O)CN1C(c2ccc(O)cc2)Nc2ccc(Br)cc2C1c1ccccc1 (stereo not given) | u | 14.6µM* | u | 25.6% | 5.3%
CC(=O)Nc1ccc(CN(C)c2c(C)nc3ccc(C(=O)N(C)Cc4ccccc4)cn23)cc1 | x | u | 16.4µM* | x | x
O=C(COC(=O)c1cccc(OC(F)F)c1)Nc1ncccn1 | x | 12.2% | -11.3% | x | 44.7µM*
O=C(COc1ccc(C(=O)O)cc1)Nc1cccc(C(F)(F)F)c1 | -1.2% | -20.6% | -13.3% | u | -5.8%
CCc1nc2nc(C)cc(C)n2c1Nc1ccc(OC)cc1 | x | u | 18.4µM* | x | x
CNC(=O)c1cc(C(=O)c2ccc(F)cc2Cl)c[nH]1 | -10.1% | 0.6% | -24.4% | 11.7% | x
Cc1cccc(NC(=O)CSCC(=O)OCc2ccccn2)c1 | x | -6.1% | -0.3% | x | -0.3%[0.505 µM]
COc1ccccc1N(C)S(=O)(=O)c1ccc(C(=O)NCc2ccc3c(c2)OCO3)cc1 | 5.3% | -14.3% | 23.1µM* | -6.8% | 6.5%
CCCCn1c(=O)c(CCC(=O)OCC(=O)Nc2cccc3ccccc23)nc2ccccc21 | -4.5% | -0.8% | u | 8.0% | 2.6%
O=C(NC(Cc1ccccc1)C(=O)O)/C(=C/c1cccc([N+](=O)[O-])c1)NC(=O)c1ccco1 (stereo not given) | -2.8% | 11.9% | 1.0% | 1.9% | 3.1%
SMILES | Gal4-VP16 FLuc | DT40 TDP1 CPT | DT40 TDP1 no CPT | RORg inh | TDP1 inh
CCOc1ccc(NC(=O)c2cc3c(-c4ccccc4F)nn(C)c3s2)cc1 | x | u | -9.8% | x | -2.3%
COc1ccc(CCN2C(=O)N(c3ccc(OC)cc3)C(=O)C2CC(=O)Nc2ccccc2)cc1 (stereo not given) | -0.7% | -0.4% | u | 10.8% | 0.0%
CC(=O)C1=C(c2ccccc2)OC(N)=C(C#N)C1c1ccccc1F (stereo not given) | 0.8% | -13.0% | -27.4% | -31.8% | 0.0%
Cc1ccc(NC(=O)CCn2c(=O)c3cccn3c3ccccc32)cc1Cl | x | 18.4µM* | 23.1µM* | x | 6.5%
O=C1[C@@H](Oc2ccccc2)[C@@H](c2cnc3ccccc3c2)N1c1ccccc1 | x | 20.6µM* | 14.6µM* | x | x
Cc1cccc(C)c1OCC(=O)N[C@@H](Cc1ccccc1)[C@@H](O)C[C@H](Cc1ccccc1)NC(=O)[C@H](C(C)C)N1CCCNC1=O | 2.0% | 7.94µM* | 18.8µM* | u | x
CC1(C(=O)NC2CCCCCC2)CCN1C(=O)C1(c2ccccc2)CC1 (stereo not given) | x | 11.6µM* | 18.4µM* | x | x
COCCNC(=O)C1(C)CCCN(Cc2ccc(OCc3ccccc3)cc2)C1 (stereo not given) | x | 25.9µM* | 20.6µM* | x | x
O=S(=O)(NCc1nc2cccnc2n1Cc1ccccc1Cl)c1ccc2c(c1)CCCC2 | x | u | 16.4µM* | x | 5.5%
O=C(O)COc1ccc2c(c1)O/C(=C\c1cccs1)C2=O | -21.2% | -13.1% | -3.1% | -21.6% | 3.9%
Cc1ccc(-n2nnnc2-c2cnc(N3CCCC3)nc2C(F)(F)F)cc1 | 15.8µM* | 23.1µM* | 11.6µM* | u | 1.9%
CCN(CC)c1ccc(NC(=O)c2cc(CN3CCCC3)on2)c(C)c1 | x | 16.4µM* | 13µM* | x | 8.4%
COc1ccc(S(=O)(=O)N2CCCN(CC(=O)Nc3ccc(OC)cc3OC)CC2)cc1 | x | u | 11.6µM* | x | 5.8%
CCOC(=O)C1=C[C@@H](C(C)(C)C)N(S(=O)(=O)c2ccc(C)cc2)[C@H]1c1ccc(C#N)cc1 | x | u | -74.8% | x | x
Cc1ccc(C)n1-c1nnc(N2CCCC(C(=O)NCc3cccc(F)c3)C2)s1 (stereo not given) | x | u | -16.6% | x | 5.1%
O=C(Nc1c[nH]c(=O)[nH]c1=O)c1ccc([N+](=O)[O-])cc1 | 2.3% | -0.7% | 10.8% | -1.1% | 3.5%
Cc1cccc(-n2nnc(C(=O)NC3CCCc4ccccc43)c2N)c1 (stereo not given) | -2.8% | u | 18.4µM* | u | 2.0%
N#CCC(=O)Nc1ccc(C(=O)NNC(=O)CCN2CCN(c3ccccc3)CC2)cc1 | x | -1.0% | 10.2% | x | -0.5%[56.1 µM]
COc1ccc(OC)c(CN2CCC(Cc3ccccc3)CC2)c1 | 2.0% | u | 16.4µM* | -5.8% | 4.0%
COc1ccc(CNC(=O)c2ccc(C)cc2)cc1 | -4.2% | x | x | 24.5% | 0.3%
